# From paper PMC8384837, “Expanding the binding specificity for RNA recognition by a PUF domain”
# Numbering of substitutions follows the chain as printed.
# Assays:
# Test in all cases: yeast three-hybrid, YBZ-1, SC-Leu-His + 0.5 mM 3-AT, 4 days
# Conditions in all cases: tags: N-Gal4 AD-HA kept; label: inside an RPR1-promoter hybrid RNA with tandem MS2 sites; ssRNA
# PUM1 PUF domain R4-SPT = PUM1 PUF domain R4-SPT (Homo sapiens, UniProt Q14671 828-1176, N971S;H972P;Q975T)
# Summary of the method: (§1)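 Sequencing with Illumina followed PCR amplification of the repeat regions from transformants grown four days on SC-Leu (input) or SC-Leu-His + 0.5 mM 3-AT (selection). The transformants were strain YBZ-1 with a LexA–MS2 coat fusion and a HIS3 reporter, carrying Pumilio-1 PUF domain libraries and matching RNA elements. The interaction score is the log change in variant frequency from input to selection, computed in log2 with a pseudocount of 1 for absent variants.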
# PUM1 PUF domain R3-FWA = PUM1 PUF domain R3-FWA (Homo sapiens, UniProt Q14671 828-1176, C935F;R936W;Q939A)
# Summary of the method: as §1
# PUM1 PUF domain R3-KRG = PUM1 PUF domain R3-KRG (Homo sapiens, UniProt Q14671 828-1176, C935K;Q939G)
# Summary of the method: as §1
# PUM1 PUF domain R4-CYG = PUM1 PUF domain R4-CYG (Homo sapiens, UniProt Q14671 828-1176, N971C;H972Y;Q975G)
# Summary of the method: as §1
# PUM1 PUF domain R6-MYR = biological target: T1, PUM1 PUF domain R6-MYR (Homo sapiens, UniProt Q14671 828-1176, N1043M;Q1047R)
# T1 sequence: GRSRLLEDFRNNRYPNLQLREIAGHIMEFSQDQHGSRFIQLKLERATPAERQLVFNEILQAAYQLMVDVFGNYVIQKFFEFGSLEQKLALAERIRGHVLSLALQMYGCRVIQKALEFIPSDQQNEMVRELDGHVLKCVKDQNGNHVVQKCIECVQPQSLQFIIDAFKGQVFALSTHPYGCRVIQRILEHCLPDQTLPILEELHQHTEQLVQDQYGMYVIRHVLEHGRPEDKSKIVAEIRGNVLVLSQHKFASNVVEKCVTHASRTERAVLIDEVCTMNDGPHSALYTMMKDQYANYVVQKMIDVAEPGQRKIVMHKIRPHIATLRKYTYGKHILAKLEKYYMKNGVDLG
# Summary of the method: as §1
# PUM1 PUF domain R6-VWR = biological target: T2, PUM1 PUF domain R6-VWR (Homo sapiens, UniProt Q14671 828-1176, N1043V;Y1044W;Q1047R)
# T2 sequence: T1 sequence with M216V, Y217W
# Summary of the method: as §1
# PUM1 PUF domain R6-DWV = biological target: T3, PUM1 PUF domain R6-DWV (Homo sapiens, UniProt Q14671 828-1176, N1043D;Y1044W;Q1047V)
# T3 sequence: T1 sequence with M216D, Y217W, R220V
# Summary of the method: as §1
# PUM1 PUF domain R3-YFA = PUM1 PUF domain R3-YFA (Homo sapiens, UniProt Q14671 828-1176, C935Y;R936F;Q939A)
# Summary of the method: as §1
# PUM1 PUF domain R3-YRL = PUM1 PUF domain R3-YRL (Homo sapiens, UniProt Q14671 828-1176, C935Y;Q939L)
# Summary of the method: as §1
# PUM1 PUF domain R8-HFR = PUM1 PUF domain R8-HFR (Homo sapiens, UniProt Q14671 828-1176, N1122H;Y1123F;Q1126R)
# Summary of the method: as §1
# PUM1 PUF domain R2-RRQ = PUM1 PUF domain R2-RRQ (Homo sapiens, UniProt Q14671 828-1176, N899R;Y900R)
# Summary of the method: as §1
# PUM1 PUF domain R7-RVQ = PUM1 PUF domain R7-RVQ (Homo sapiens, UniProt Q14671 828-1176, S1079R;N1080V;E1083Q)
# Summary of the method: as §1
# PUM1 PUF domain R5-HLK = PUM1 PUF domain R5-HLK (Homo sapiens, UniProt Q14671 828-1176, C1007H;R1008L;Q1011K)
# Summary of the method: as §1
# PUM1 PUF domain R5-RAA = PUM1 PUF domain R5-RAA (Homo sapiens, UniProt Q14671 828-1176, C1007R;R1008A;Q1011A)
# Summary of the method: as §1
# PUM1 PUF domain R5-NAG = PUM1 PUF domain R5-NAG (Homo sapiens, UniProt Q14671 828-1176, C1007N;R1008A;Q1011G)
# Summary of the method: as §1
sequence,measurement,setting,value
GGCUAGAACUAGUGGAUCCCCCGGCGCCCGGCGGCUCGAGCCCGGGUAAGUGUACAUAGUCUGCAUGCCGCCGGGCGCCAUGCCUGCAGGUCGACUCUAGAAAACAUG,binding signal,PUM1 PUF domain R4-SPT,1.24 log2 enrichment (interaction score)
GGCUAGAACUAGUGGAUCCCCCGGCGCCCGGCGGCUCGAGCCCGGGUAAGUGUAAAUAGUCUGCAUGCCGCCGGGCGCCAUGCCUGCAGGUCGACUCUAGAAAACAUG,binding signal,PUM1 PUF domain R3-FWA,4.55 log2 enrichment (interaction score)
same,binding signal,PUM1 PUF domain R3-KRG,2.15 log2 enrichment (interaction score)
same,binding signal,PUM1 PUF domain R4-CYG,7.43 log2 enrichment (interaction score)
same,binding signal,PUM1 PUF domain R6-MYR,6.42 log2 enrichment (interaction score)
same,binding signal,PUM1 PUF domain R4-SPT,3.95 log2 enrichment (interaction score)
same,binding signal,PUM1 PUF domain R6-VWR,5.89 log2 enrichment (interaction score)
same,binding signal,PUM1 PUF domain R6-DWV,2.46 log2 enrichment (interaction score)
same,binding signal,PUM1 PUF domain R3-YFA,4.33 log2 enrichment (interaction score)
same,binding signal,PUM1 PUF domain R3-YRL,2.11 log2 enrichment (interaction score)
GGCUAGAACUAGUGGAUCCCCCGGCGCCCGGCGGCUCGAGCCCGGGUAAGUGCAAAUAGUCUGCAUGCCGCCGGGCGCCAUGCCUGCAGGUCGACUCUAGAAAACAUG,binding signal,PUM1 PUF domain R6-MYR,2.56 log2 enrichment (interaction score)
GGCUAGAACUAGUGGAUCCCCCGGCGCCCGGCGGCUCGAGCCCGGGUAAGCGUAAAUAGUCUGCAUGCCGCCGGGCGCCAUGCCUGCAGGUCGACUCUAGAAAACAUG,binding signal,PUM1 PUF domain R8-HFR,4.92 log2 enrichment (interaction score)
GGCUAGAACUAGUGGAUCCCCCGGCGCCCGGCGGCUCGAGCCCGGGUAAGUGUAAAGAGUCUGCAUGCCGCCGGGCGCCAUGCCUGCAGGUCGACUCUAGAAAACAUG,binding signal,PUM1 PUF domain R2-RRQ,3.28 log2 enrichment (interaction score)
GGCUAGAACUAGUGGAUCCCCCGGCGCCCGGCGGCUCGAGCCCGGGUAAGUCUAAAUAGUCUGCAUGCCGCCGGGCGCCAUGCCUGCAGGUCGACUCUAGAAAACAUG,binding signal,PUM1 PUF domain R7-RVQ,1.92 log2 enrichment (interaction score)
GGCUAGAACUAGUGGAUCCCCCGGCGCCCGGCGGCUCGAGCCCGGGUAAGUGAAAAUAGUCUGCAUGCCGCCGGGCGCCAUGCCUGCAGGUCGACUCUAGAAAACAUG,binding signal,PUM1 PUF domain R6-VWR,3.34 log2 enrichment (interaction score)
GGCUAGAACUAGUGGAUCCCCCGGCGCCCGGCGGCUCGAGCCCGGGUAAGUGUUAAUAGUCUGCAUGCCGCCGGGCGCCAUGCCUGCAGGUCGACUCUAGAAAACAUG,binding signal,PUM1 PUF domain R5-HLK,3.05 log2 enrichment (interaction score)
same,binding signal,PUM1 PUF domain R5-RAA,1.06 log2 enrichment (interaction score)
same,binding signal,PUM1 PUF domain R5-NAG,4.83 log2 enrichment (interaction score)
